Source: PubChem BioAssay
TSHR antag – human thyrotropin receptor antagonism. 330,000 tested, 0.2% active. activity change, negative = inhibition, % at 11.5 µM. TSHR-expressing cells, TSH-stimulated cAMP HTRF, 2 h; active compounds read low. AID 504810. P16473;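 active = activity change below a set negative limit, meaning inhibition stronger than a set level, cut at about -70% in these data; inconclusive = activity change between two set negative limits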
Target sequence (P16473 whole entry, looked up): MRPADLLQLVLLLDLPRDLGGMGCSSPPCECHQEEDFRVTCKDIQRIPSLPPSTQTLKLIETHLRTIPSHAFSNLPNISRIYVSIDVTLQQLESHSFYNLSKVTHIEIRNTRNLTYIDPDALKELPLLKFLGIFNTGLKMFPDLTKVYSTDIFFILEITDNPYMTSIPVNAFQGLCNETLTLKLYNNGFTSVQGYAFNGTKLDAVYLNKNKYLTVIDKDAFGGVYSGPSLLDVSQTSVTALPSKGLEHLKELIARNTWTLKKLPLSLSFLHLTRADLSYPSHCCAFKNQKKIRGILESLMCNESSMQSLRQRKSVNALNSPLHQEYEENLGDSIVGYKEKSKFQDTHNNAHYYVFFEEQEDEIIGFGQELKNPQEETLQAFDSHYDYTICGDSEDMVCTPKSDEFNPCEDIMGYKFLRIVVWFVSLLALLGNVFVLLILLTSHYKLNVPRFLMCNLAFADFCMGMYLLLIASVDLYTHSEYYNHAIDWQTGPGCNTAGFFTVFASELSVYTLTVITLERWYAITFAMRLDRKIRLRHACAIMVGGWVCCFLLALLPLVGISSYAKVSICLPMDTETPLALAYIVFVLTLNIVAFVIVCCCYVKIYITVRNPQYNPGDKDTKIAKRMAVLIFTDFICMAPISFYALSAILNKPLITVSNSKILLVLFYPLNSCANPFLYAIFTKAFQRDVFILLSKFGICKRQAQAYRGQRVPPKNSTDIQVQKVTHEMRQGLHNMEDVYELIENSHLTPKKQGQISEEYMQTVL
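Competitive HTRF cAMP read-out (cryptate anti-cAMP antibody, cAMP-d2; 30 min, room temperature) in freshly harvested TSHR cells. Compounds added before TSH at EC80 (4nM final), followed by 2 hours' incubation at 37 deg C.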
ELG1 repair inh – ELG1-dependent DNA repair inhibition. HEK293T ELG1-luciferase reporter, luminescence, 16 h; DNA damage induced by 5-fluorouridine. Potency, µM (highest dose often 46.1 µM), most hits filed as inhibitors. 330,000 tested, 2.3% active. AID 504467; note: nearly all actives have a fitted effect of over 55% in size
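DMSO vehicle served as the neutral condition. Each well held 2,000 cells given 5-fluorouridine plus compound; after 16 hr at 37 °C/5% CO2, ONE-Glo was added and luciferase measured 30 min later.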
VP16 counter – counter-screen for ROR gamma inhibitors: Gal4-VP16 reporter; Drosophila S2 Gal4-VP16 UAS-luciferase, luminescence, 20 h; Potency, µM (series often up to 53.6 µM), usual class: inhibitors; 310,000 tested, 3.5% active; AID 2546;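 note: Gal4-VP16 expression switched on by copper sulfate through the metallothionein promoter; nearly all actives have a fitted effect of over 50% in size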
RORgamma inh – inhibitors of mouse ROR gamma transcriptional activity; Drosophila S2 Gal4-RORgamma UAS-luciferase reporter, 20 h; 310,000 tested, 5.4% active; Potency, µM (top dose mostly 53.6 µM), actives largely listed as inhibitors; P51450; note: nearly all actives have a fitted effect of over 60% in size
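Schneider cells (Drosophila), stable Gal4 DBD–ROR gamma + UAS-luc; 1 hr cmpd preincubation; Cu2+ induction 700 uM final; 20 hr ambient; luminescence.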
B2AR arrestin – agonists driving beta-arrestin recruitment to human beta2-adrenergic receptor; beta-arrestin recruitment to beta2AR, cell-based reporter; Potency, µM (top dose mostly 46.1 µM), actives largely listed as activators; 330,000 tested, 0.02% active; AID 492947; note: nearly all actives have a fitted effect of over 65% in size
Numbers stand for hits; 0 = inactive; ? = inconclusive; - = no result given; [ ] = remark or other dose. Only some compounds are listed: those with a hit (about 7.5% of all), similar ones and a draw of the others. Unless noted, calls come from the whole dose curve; as a rule, active = well fitted curve in the direction sought with a large enough effect; inconclusive = small, poorly fitted or top-dose-only effect, or another doubt; inactive = no such curve, though single readings can be large; an effect the other way counts as inactive or inconclusive.

SMILES	TSHR antag	ELG1 repair inh	VP16 counter	RORgamma inh	B2AR arrestin
Nc1ccc2nc(SCc3cccc(F)c3)sc2c1	0	?	0	0	0
COc1ccc(C(=O)c2ccc(OC)c(OC)c2)cc1OC	0	0	0	0	0
COc1ccc(NC(=O)CSc2n[nH]c(-c3ccccn3)n2)cc1	0	?	?	15.8µM	0
O=C(NC(=S)NCC1CCCO1)c1ccccc1 (centres undefined)	0	?	?	?	0
O=C(OCCCCN1C(=O)c2ccccc2C1=O)c1n[nH]c2ccccc12	0	0	31.6µM	0	0
Cc1ccc2nc(NC(=O)c3ccco3)sc2c1	0	?	7.08µM	8.91µM	0
O=[N+]([O-])c1cc(CN2CCN(c3ccccc3)CC2)c(O)c2ncccc12	0	4.6µM	0	0.11µM	0
CCOc1cc(N2CCOCC2)c(OCC)cc1NC(C)C(=O)N1CCC(C)CC1 (centres undefined)	0	9.2µM	?	0	0
N/C(=N\OC(=O)c1ccccc1[N+](=O)[O-])c1ccccn1	0	?	0	0	0
CC1CCCN(S(=O)(=O)c2ccc(C(=O)Nc3nnc(C4CC4)o3)cc2)C1 (centres undefined)	0	0	1µM	0.22µM	0
CCCNC(=O)c1ccc(N2CCC3(CC2)CC(c2ccccc2)=NO3)c(NC(=O)c2ccco2)c1	0	5.8µM	0	0	0
S=C(NCCNC(=S)Nc1ccccc1Cl)Nc1ccccc1Cl	0	?	0	?	0
COc1cccc(C(=O)Nc2nc(-c3ccccc3)c(-c3ccccc3)o2)c1	0	?	3.16µM	2.51µM	0
CCCNC(=S)Nc1ccc(Cl)cc1C	0	0	?	7.08µM	0
COc1ccccc1C(=O)NCCC(=O)Nc1nc2ccccc2[nH]1	0	?	-	-	0
O=C(N/N=C/C(Br)=C/c1ccccc1)C(O)c1ccccc1 (centres undefined)	0	?	?	?	0
Cc1ccc(-c2csc(N3CCN(c4cc5c(cc4Cl)nc(C(C)N)n5CCCO)CC3)n2)cc1 (centres undefined)	0	0	0	0	0
COC(=O)c1ccc(CNC(=O)c2ccc(OCC(=O)N3CCOCC3)c(OC)c2)cc1	0	0	-	-	0
CC1CCCCN1C(=O)CSc1nnc(-c2ccccc2O)o1 (centres undefined)	0	?	?	?	0
C/C(=N\NC(=O)c1ccco1)c1ccc(NC(=O)c2cccs2)cc1	0	0	0	?	0
CC(/C=C/c1ccco1)=N/NC(=O)c1ccccc1Cl	0	?	?	?	0
Cc1cc(Nc2ccc(C)c(Cl)c2)nc(N2CCOCC2)n1	0	21µM	0	0	0
COc1ccc(NC(=O)c2cccc(N3C(=O)C4C5C=CC(C5)C4C3=O)c2)cc1Cl (centres undefined)	0	?	?	?	0
Cc1cc(NCc2ccccn2)n2ncc(-c3ccccc3)c2n1	0	?	0.32µM	0.089µM	0
COc1ccc(-c2nc(-c3ccccn3)nc(N3CCN(C)CC3)c2C#N)cc1	0	?	0	1.4µM	0
SMILES	TSHR antag	ELG1 repair inh	VP16 counter	RORgamma inh	B2AR arrestin
Cc1ccc(-c2csc3nc(CN(C)Cc4ccccc4)[nH]c(=O)c23)cc1	0	0	6.3µM	1.3µM	0
CC1CCCCC1NC(=O)CCCn1c(=S)[nH]c2ccccc2c1=O (centres undefined)	0	0	0	?	0
CCCc1ccc(OCc2ccc(C(=O)N3CCN(c4ccccn4)CC3)o2)c(OC)c1	0	16.4µM	-	0[0.365 µM]	0
N=c1oc2cc(O)ccc2cc1C(=O)Nc1ccc(F)cc1	0	?	7.1µM	11µM	0
CC(=O)N1N=C(c2ccco2)CC1c1cccs1 (centres undefined)	0	0	0	0	0
C(=N\Nc1ccc2nncn2n1)/c1ccccn1	0	5.8µM	0	0	0
COc1ccccc1Cn1c(=S)[nH]c2cc(C(=O)N3CCN(c4ccccc4OC)CC3)ccc2c1=O	0	0	0	?	0
C=C(C)C1Cc2c(C)nn(-c3ccccn3)c2C1 (centres undefined)	0	0	?	13µM	?
CC(C)C[C@H](NC(=O)c1[nH]cnc1C(=O)Nc1ccc(CNC(=O)OC(C)(C)C)cc1)C(=O)OCc1ccccc1	0	?	?	5.6µM	0
Cc1ccc(NC(=O)c2cc(-n3cnnc3)ccc2Cl)cc1	0	0	0	0	0
O=C(Nc1ccc(N2CCN(C(=O)c3ccco3)CC2)cc1)c1cc(Br)ccc1Cl	0	12µM	-	-	0
Cc1cc(NCCC(C)C)n2nc(C)c(-c3ccccc3)c2n1	0	?	0	0	0
Cc1ccc(S(=O)(=O)Oc2ccc(N3C(=O)C4C5CCC(C5)C4C3=O)cc2)cc1 (centres undefined)	0	8.2µM	?	0	0
COc1ccc(-c2cc(C(=O)N(C)Cc3cccc(OC)c3OC)c3ccccc3n2)cc1OC	0	13µM	0	0	0
CCOC(=O)N1CCN(Cc2nnc(-c3ccccc3C)o2)CC1	0	0	0	0	0
Cc1ccc(/C(N)=N/OC(=O)c2cc(-c3ccccc3)nc3ccccc23)cc1	0	0	0	0	0
CCCCC(=O)Nc1ccc(NC(=S)NC(=O)CC)cc1OC	0	0	0	13µM	0
NC(=O)COc1ccccc1	0	0	0	0	0
CCOC(=O)NNC(=O)CCn1c2c(c3ccccc31)CCCC2	0	18.3µM	0	0	0
COc1ccc(S(=O)(=O)Nc2ccccc2C(=O)Nc2nc(-c3ccc(F)cc3)cs2)cc1OC	-88	15µM	?	?	0
O=[N+]([O-])c1ccc(N2CCN(C(=S)c3cccc([N+](=O)[O-])c3)CC2)cc1	0	0	0	0	0
O=C(CCc1ccccc1)Nc1nnc(-c2ccccn2)o1	0	0	?	?	0
CC(C)Cn1c(C(C)C)nc([N+](=O)[O-])c1Sc1ccc(Cl)cn1	0	0	0	0	0
CCn1ncc(Cl)c1C(=O)NC(=S)Nc1ccccc1Br	0	0	8.91µM	8.91µM	?
COc1cc(-c2cc(C(=O)NCc3ccc(S(N)(=O)=O)cc3)c3ccccc3n2)cc(OC)c1OC	0	13µM	0	0	0
Cc1cc(NC(=O)CSc2nc3cc(Cl)ccc3o2)no1	0	0	0	13µM	0
COc1ccccc1CNc1ncncc1-c1ccccc1OC	-	-	16µM	?	-
CCNC1=C(Cl)C(=O)c2ccccc2C1=O	0	0	0	?	0
